# “And” between values parts separate entries of the source, which are not always exact repeats. Equal entries are not always repeated. Inconclusive results are not listed. The source made the active and inactive calls. The call rests on the fitted dose curve; in most records, active means well fitted inhibition curve with a large enough effect; inconclusive means small, poorly fitted or top-dose-only effect; inactive means flat fitted curve, though single readings scatter.
# Test system: CRL-7250
# Assay: Cytotoxic Profiling of Annotated Libraries Using Quantitative High-Throughput Screening (AID 1296008); further: nearly all actives have a fitted effect of over 60% in size
# Conditions: Five cell lines viability, CellTiter-Glo ATP luminescence, 48-72 h; max response: hits give low values
# Procedure, shortened: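 Cytotoxicity was measured as CellTiter-Glo ATP luminescence, read after 10 min at room temperature. Compound treatment of the cells lasted 48 or 72 hr at 37 degrees Celsius in a qHTS format.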
# On the % scale 0 is the no-effect control and ±100 the full control effect; potency means the concentration at half of the fitted maximal effect.
SMILES,outcome,max response,Potency
CC1(C)Cc2c(sc(NC(=S)NC(=O)c3ccccc3)c2C(=O)O)CO1,inactive,,
O=C(O)CCC1CCC(c2cc(F)ccc2F)(S(=O)(=O)c2ccc(Cl)cc2)CC1 (configuration not stated),inactive,,
CC(=O)OC1C(C)OC(Oc2c(-c3ccc(O)cc3)oc3cc(O)cc(O)c3c2=O)C(O)C1OC(C)=O (configuration not stated),,-21.1% (inactive),
C=C1C(=O)[C@@]23C(CC[C@@H]1[C@H]2O)[C@@]12CO[C@]3(O)[C@@H](O)[C@@H]1C(C)(C)CC[C@@H]2O (some centres not stated),,,18.4 µM (active)
CC(C)NCC(O)COc1cccc2[nH]ccc12 (configuration not stated),,-21.3% (inactive) and 3.12% (inactive),
O=C(Nc1cc(Cl)cc2c1[nH]c1cnccc12)c1cccnc1,,-0.841% (inactive),
O=C(O)C(O)Cc1ccc(O)c(O)c1 (configuration not stated),,-24.8% (inactive),
O=C(O)c1ccccc1C(=O)Nc1ccc(-c2ccccc2)cc1,,4.68% (inactive),
O=c1cc(CN2CCOCC2)occ1OCCCCCSc1ccnc2cc(C(F)(F)F)ccc12,,,11.8 µM (active) and 9.2 µM (active)
CN1C[C@H]2c3ccccc3Oc3ccc(Cl)cc3[C@@H]2C1,,-7.6% (inactive) and -3.52% (inactive),
O=C1c2ccccc2-[n+]2ccc3c([nH]c4ccccc43)c21,,,4.69 µM (active)
CN(C)CCC=C1c2ccccc2COc2ccc(CC(=O)O)cc21,inactive,,
NC(=O)NN=Cc1ccc([N+](=O)[O-])o1,inactive,,
CC#CCn1c(N2CCC[C@@H](N)C2)nc2c1c(=O)n(Cc1nc(C)c3ccccc3n1)c(=O)n2C,,0.558% (inactive),
CNC(=O)c1ccc2cc(C3(O)CCn4cncc43)ccc2c1 (configuration not stated),,-2.53% (inactive) and -8.91% (inactive),
COc1cccc([C@@H](C)NCCCc2ccccc2Cl)c1,inactive,,
CCNc1cc(NC2CCC(O)CC2)nc(Nc2ccc3c(ccn3Cc3ccccc3)c2)n1 (configuration not stated),,1.87% (inactive),
CC(=O)O[C@]1(C(C)=O)CC[C@@H]2[C@@H]3C[C@H](C)C4=CC(=O)CC[C@]4(C)[C@H]3CC[C@@]21C,,2.81% (inactive),
CC(C)C[C@H](CC(=O)O)C(=O)N[C@@H](Cc1c[nH]c2ccccc12)C(=O)N[C@@H](C)c1ccccc1,,-5.99% (inactive),
CCC(CC)[C@H](NC(C)=O)[C@@H]1[C@H](O)[C@@H](C(=O)O)C[C@@H]1N=C(N)N,,2.58% (inactive),
Nc1ncnc2c1ncn2[C@@H]1O[C@H](CO)C[C@@H]1O,,-11.4% (inactive),
CN1[C@@H]2CCC[C@@H]1CC(NC(=O)c1nn(C)c3ccccc13)C2 (some centres not stated),,-0.159% (inactive),

# Reference: PubChem BioAssay (NCATS)
